Experimental data as given in ChEMBL document CHEMBL1157539, “Thousands of chemical starting points for antimalarial lead identification” (Nature, 2010).
Several values for one entry are separate records, joined by “and”; a condition that tells them apart may be missing. Equal entries are not always repeated.

Tested on: Plasmodium falciparum
Experiment: GSK_TCMDC: Inhibition of Plasmodium falciparum 3D7 in whole red blood cells, using parasite LDH activity as an index of growth. Test compounds present at 2uM
Format: functional

| Structure (SMILES) | Inhibition |
| --- | --- |
| C=C[C@H]1CN2CC[C@H]1C[C@H]2[C@H](O)c1cc(/C=C/c2ccc(F)cc2)nc2ccc(OC)cc12.Cl | 99% |
| Fc1ccc(N(c2nc(-c3cc(F)cc(C(F)(F)F)c3)cs2)C2CCNCC2)cc1.O=C(O)C(F)(F)F | 95% |
| CN(c1cc(NC(=O)c2ccc(F)cc2)ccn1)C1CCN(Cc2cccc(C#N)c2)CC1.O=C(O)C(F)(F)F | 97% |
| CS(=O)(=O)Nc1ccc2[nH]cc(C3CC4CCC(C3)N4CC3CCC(NC(=O)/C=C/c4ccc(Cl)c(Cl)c4)CC3)c2c1 (stereo not drawn) | 100% |
| Cc1[nH]c2c(C)cc(NS(C)(=O)=O)cc2c1C1CCN(CC2CCN(C(=O)/C=C/c3ccc(Cl)c(Cl)c3)CC2)CC1 | 100% |
| Cl.Fc1ccc2[nH]cc(CCN3CCC(CNCc4ccccc4)CC3)c2c1 | 100% |
| O=C(Nc1cc(C(F)(F)F)cc(C(F)(F)F)c1)NC1CCC(CN2CCC(c3c[nH]c4ccccc34)CC2)CC1 (stereo not drawn) | 97% and 100% |
| O=C(O)/C=C\C(=O)O.OC1(c2ccc(Cl)c(C(F)(F)F)c2)CCN(CCOC2c3ccccc3CSc3ccc(Cl)cc32)CC1 (stereo not drawn) | 95% |
| Br.CC[C@H]1CN2CC[C@H]1C[C@H]2[C@H](O)c1ccnc2ccc(C#N)cc12 | 100% |
| CN(C(=O)OCc1ccccc1)C1CCC(CCN2CCC3(CC2)C(=O)NCN3c2cccc(C(F)(F)F)c2)(c2ccccc2)CC1 (stereo not drawn) | 80% |
| CC[C@H]1CN2CC[C@H]1C[C@H]2[C@H](O)c1cc(N2CCC3CCCCC3C2)nc2ccc(OC)cc12 (stereo partly drawn) | 100% |
| O=C(/C=C/c1cc(C(F)(F)F)ccc1F)N1CCC(CN2CCC(c3c[nH]c4ccccc34)CC2)CC1 | 96% |
| COc1cc(CN2CCN(c3ccnc(N(C)C4CCN(C)CC4)n3)CC2)cc(Cl)c1O | 94% |
| COc1cccc(C(=O)C2CC2CN2CC=C(c3c[nH]c4cccc(Br)c34)CC2)c1 (stereo not drawn) | 96% |
| COCCSc1ccc(CC(C)NCC(O)c2cccc(Cl)c2)cc1.Cl (stereo not drawn) | 97% |
| CN1CC(c2ccc(Cl)c(Cl)c2)OC1=N.I (stereo not drawn) | 99% |
| CCCCCC(C)C(C)c1cc(O)c2c(c1)OC1(C(C)C)CC(O)C(C)C2C1 (stereo not drawn) | 93% |

| Structure (SMILES) | Inhibition |
| --- | --- |
| CCC(C)(C)NC(C)C(O)c1ccc(C(F)(F)F)cc1.Cl (stereo not drawn) | 97% |
| CCN(CC)CCCC(C)Nc1ccnc2cc(Cl)ccc12.O=P(O)(O)O.O=P(O)(O)O (stereo not drawn) [CHLOROQUINE PHOSPHATE] | 100% |
| CC1CN=C(Nc2ncc(Cl)cc2Cl)N1.Cl (stereo not drawn) | 99% |
| C#CCOc1ccc(CC(C)NCC(O)c2cccc(C(F)(F)F)c2)cc1 (stereo not drawn) | 93% and 90% |
| O=C(/C=C/C=C/c1ccccc1)NC1CCC(CN2CCC(c3c[nH]c4ccccc34)CC2)CC1 (stereo not drawn) | 100% |
| O=C(NC1CCC(CN2CCC(c3c[nH]c4ccccc34)CC2)CC1)c1ccc(-c2cc(C(F)(F)F)ccc2Cl)o1 (stereo not drawn) | 100% |
| CC(=O)N(Cc1ccccc1-c1cccc(CNCc2ccc3c(c2)OCO3)c1)C1CCN(Cc2ccccc2)CC1.O=C(O)C(F)(F)F | 85% |
| CCC1=C[C@@H]2CN(C1)Cc1c([nH]c3ccccc13)[C@@](C(=O)OC)(c1cc3c(cc1OC)N(C)[C@H]1[C@@](O)(C(=O)OC)[C@H](O)[C@]4(CC)C=CCN5CC[C@]31[C@@H]54)C2.O=S(=O)(O)O | 98% |
| CC[C@H]1CN2CC[C@@H]1C[C@@H]2[C@@H](O)c1cc(-c2ccc(F)cc2)nc2ccc(OC)cc12.Cl | 98% |
| COc1ccc(C(=O)c2ccc3[nH]cc(C4=CCN(C)CC4)c3c2)cc1 | 88% |
| CC(C)CNCc1cccc(-c2ccc(CN(C(=O)NC3CCCCC3)C3CCN(Cc4ccccc4)CC3)cc2)c1.O=C(O)C(F)(F)F | 97% |
| N=C(N)NC(=O)Nc1ccc([N+](=O)[O-])c(Cl)c1 | 90% |
| O=C(/C=C/c1ccccc1Cl)NC1CCC(CN2CCC(c3c[nH]c4ccccc34)CC2)CC1 (stereo not drawn) | 100% and 99% |
| O=C(/C=C/c1ccc(Cl)c(Cl)c1)N1CCC(CN2C3CCC2CC(c2c[nH]c4ccccc24)C3)CC1 (stereo not drawn) | 100% |
| O=C(NC1CCC(N2CCC3(CC2)C(=O)NCN3c2ccccc2)CC1)c1cc2ccccc2[nH]1 (stereo not drawn) | 98% |
| Cc1c(C(=O)N[C@@H](C)c2ccccc2)c2cc(O)c(Br)cc2n1C1CCCCC1 | 98% |
